Laboratory results from PubChem BioAssay (EPA / NIEHS).
Results filed as inconclusive are left out. Active and inactive are the calls of the source. The calls were made as follows: active = hit-call score of the fitted dose curve at least 0.9, where 1 is the maximum; inconclusive = response in the unintended direction; inactive = score below 0.9.

What follows are compounds tested against human Vitamin D Receptor (VDR), VDR (gene 7421) (UniProt P11473) (assay: ATG_VDR_TRANS: Attagene TRANS-FACTORIAL HepG2 Assay for human Vitamin D Receptor (VDR) (AID 2283022)).
Description: ATG_TRANS is a cell-based, multiplexed-readout assay that uses HepG2, a human liver cell line, with measurements taken at 24 hours after chemical dosing in a 24-well plate.ATG_VDR_TRANS is one of 30 assay component(s) measured or calculated from the ATG_TRANS assay. It is designed to make measurements of mRNA induction, a form of inducible reporter, as detected with fluorescence intensity signals by Reverse transcription polymerase chain reaction (RT-PCR) and Capillary electrophoresis technology.Data from the assay component ATG_VDR_TRANS was analyzed into 1 assay endpoint. This assay endpoint, ATG_VDR_TRANS, was analyzed in the positive analysis fitting direction relative to DMSO as the negative control and baseline of activity. Using a type of inducible reporter, measures of mRNA for gain-of-signal activity can be used to understand the reporter gene at the transcription factor-level as they relate to the gene VDR. Furthermore, this assay endpoint can be referred to as a primary readout, because this assay has produced multiple assay endpoints where this one serves a reporter gene function. To generalize the intended target to other relatable targets, this assay endpoint is annotated to the nuclear receptor intended target family, where the subfamily is non-steroidal.
Human liver HepG2 cells are transiently transfected with multiple reporter transcription units (MRTUs) in 6-well plates using FuGene 6 reagent (Roche; 3 ml FuGene/1 mg DNA). The MRTU constructs are regulated by a cis-regulating element (promoter). […] A major difference between the CIS and TRANS system is that in CIS activities of endogenous TFs are measured, whereas the TRANS assay evaluates changes in activities of exogenous, chimeric NR-Gal4 proteins. […] At the end of 24 hour incubation, total RNA was isolated using TriZol reagent (Invitrogen). The isolated RNA is then reverse-transcribed using oligo(dT) primer and Mo-MLV reverse transcriptase (Invitrogen) with DNAse I (Ambion) treatment for 30 min. The one-tenth of the produced cDNA was amplified by PCR using Taq DNA polymerase (Invitrogen) and two reporter sequence-specific primers. The PCR products were fluorescently labeled by primer extension with 6-arboxyfluorescein (6-FAM) 5'-labeled reporter sequence-specific primer (2 min at 95 C, 20 s at 68 C and 10 min at 72 C) and these products were digested with 5U of HpaI (New England Biolabs) for 2h at 37 C. The fragments were purified using Qiaquick PCR columns (Qiagen), analyzed on an ABI 3130xL genetic analyzer (Applied Biosystems) with peak positions identified by using a set of X-rhodamine (ROX)-labeled MapMarker1000 molecular weight standards (BioVentures). The raw capillary electrophoresis data was processed using Attagraph software (Attagene).

Sequence of human Vitamin D Receptor (VDR), VDR (gene 7421) (P11473 whole entry, looked up): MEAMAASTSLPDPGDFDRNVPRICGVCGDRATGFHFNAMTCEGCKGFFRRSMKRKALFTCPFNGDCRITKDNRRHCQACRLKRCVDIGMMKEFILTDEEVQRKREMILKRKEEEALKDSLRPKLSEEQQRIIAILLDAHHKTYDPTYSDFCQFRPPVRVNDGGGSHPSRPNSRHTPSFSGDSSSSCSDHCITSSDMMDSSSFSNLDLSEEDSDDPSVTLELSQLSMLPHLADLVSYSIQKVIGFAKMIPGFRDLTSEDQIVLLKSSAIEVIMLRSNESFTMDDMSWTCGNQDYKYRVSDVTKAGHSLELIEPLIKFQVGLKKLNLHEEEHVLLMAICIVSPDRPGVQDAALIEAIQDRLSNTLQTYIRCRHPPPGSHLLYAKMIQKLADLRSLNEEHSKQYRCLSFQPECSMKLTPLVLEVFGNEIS

outcome, inactive:
Cc1ccc([N+](=O)[O-])cc1S(=O)(=O)O, C=CCCCCCCCCC(=O)OCCCC, CC(C)c1ccc(C=O)cc1, O=C1c2cccc(O)c2C(=O)c2c(O)cc(CO)cc21, CCO[Si](CCCN=C=O)(OCC)OCC, O=C1Nc2ccccc2C1(c1ccc(O)cc1)c1ccc(O)cc1, O=[N+]([O-])C1(Br)COCOC1, Cc1ccc(N)c([N+](=O)[O-])c1, CCOc1nc(F)cc2nc(S(=O)(=O)Nc3c(Cl)cccc3C(=O)OC)nn12, Cc1ccc(C2OC[C@@H]3OC(c4ccc(C)cc4)O[C@H]([C@H](O)CO)[C@@H]3O2)cc1 (stereo not given in full), CCC(Cc1ccccc1)(C(=O)c1ccc(N2CCOCC2)cc1)N(C)C (stereo not given), CCCCCCCC/C=C\CCCCCCCC(=O)OCCO, Cc1cc(C)c(C(=O)O)c(C)c1, CC(C)(C)c1ccc(OC(=O)c2ccccc2O)cc1, CCCCC(CC)COC(=O)c1ccccc1O (stereo not given), N#[N+]c1ccc2c(S(=O)(=O)[O-])cccc2c1O, O=S(=O)(O)CC(O)CCl (stereo not given), CC(C)CC(O)Cc1ccccc1 (stereo not given), CCOC(=O)NNc1nncc2ccccc12, O=C(Oc1ccccc1)c1ccc2ccccc2c1O, NC(=O)NNC(N)=O, Cc1ccc2oc(=O)ccc2c1, CCCCCc1ccc(Cl)cc1, O=S(=O)(O)c1ccc2cc(O)c(S(=O)(=O)O)cc2c1, CCN(Cc1cccc(S(=O)(=O)O)c1)c1ccc(C(=C2C=CC(=[N+](CC)Cc3cccc(S(=O)(=O)[O-])c3)C=C2)c2ccccc2)cc1, CCCCCCCCCCCSCC(=O)O, O=S1(=O)OC(c2ccc(O)cc2)(c2ccc(O)cc2)c2ccccc21, Nc1ccc2cc3ccccc3cc2c1, O=C(c1ccccc1)C1CCC1, Cn1c([N+](=O)[O-])cnc1COC(N)=O, NCCCN1CCN(CCCN)CC1, Cc1ccc(C(C)c2ccc(C)c(C)c2)cc1C, CC(C)(C)C(=O)CCc1ccc(Cl)cc1, O=CN1CCCCC1, Nc1nc2ccccc2[nH]1, Nc1ccc(N)c(Cl)c1, O=c1cc(-c2ccccc2)oc2ccccc12, CCOC(=O)c1ccc(N(C)C)cc1, Nc1ncn([C@@H]2O[C@H](CO)[C@@H](O)[C@H]2O)c(=O)n1, CCCCC(CC)COC(=O)c1ccccc1 (stereo not given)
